Screening results from PubChem.
Rows were chosen to be rich in hits. Some 21% of all compounds tested hit in one or more screens of this group.
Shiga inhibitor – blocks Shiga toxin action in Vero cells; Vero cells, Shiga toxin protein synthesis inhibition reporter; inhibition, % at 38.7 µM; actives 9.2% (n = 290,000); AID 2315; in the data active = inhibition mostly above about 28%, no sharp cut-off; inactive = mostly below about 43%; note: 0% is about no effect
Pf growth 96h – P. falciparum growth inhibition at 96 hours; P. falciparum luciferase reporter growth, 96 h; Potency, µM (highest dose often 28.7 µM), for the others: at the highest dose activity change, negative = inhibition, most hits filed as inhibitors; actives 6.9% (n = 320,000); AID 504834; note: potency is the fitted concentration of half-maximal effect; % is set by controls: 0 for no effect and ±100 for the full control effect
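Delayed-death screen, second-generation endpoint: infected erythrocytes, 2% hematocrit, 0.05% parasitemia final; 96 hours at 37 C, 5% CO2; luciferase detection reagent; luminescence decrease equals reduced growth.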
AMA1 RON2 block – disrupts binding of P. falciparum AMA1 to RON2; AlphaScreen AMA1-biotinylated RON2 peptide binding; Potency, µM (top dose mostly 58.2 µM), inactives show at the top dose activity change, negative = inhibition, usual class: inhibitors; actives 0.2% (n = 360,000); AID 720542;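 note: potency is the fitted concentration of half-maximal effect; 0% = vehicle wells and -100% = peptide control; nearly all actives have a fitted effect of over 45% in size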
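AMA1 (3D7) with his tag at 25 nM final met compounds first, then biotinylated RON2 peptide at 25 nM; detection used donor plus acceptor beads, 10 µg/mL apiece, read by AlphaScreen after 30 min at room temperature.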
HCV inhibitor – inhibitors of hepatitis C virus infection. actives 3.4% (n = 340,000). Huh7.5.1 HCVcc-Cre infection, luciferase reporter, 44 h. Potency, µM (top dose mostly 41.8 µM), for the others: top-dose activity change, negative = inhibition, most hits filed as inhibitors; note: potency is the fitted concentration of half-maximal effect; % is set by controls: 0 for no effect and ±100 for the full control effect
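1,000 cells/well; 4 h culture; + compound; + HCVcc-Cre (~0.5 moi); 44 h; luciferase substrate, RT 15 min; read 15 sec.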
Cycloheximide cs – counter-screen hit for Shiga toxin inhibitors, cycloheximide. cell reporter, cycloheximide protein synthesis inhibition counterscreen. max response, %. actives 12% (n = 300,000). AID 2314; in the data active = max response mostly above about 13%, no sharp cut-off; inactive = mostly below about 14%; note: read at 38.3 µM for the half of the compounds with a filed dose; 0% is about no effect
Pf growth 48h – P. falciparum growth inhibition at 48 hours (one generation); P. falciparum luciferase growth in erythrocytes, 48 h; Potency, µM (doses to about 28.7 µM), for inactives: at the highest dose activity change, negative = inhibition, hits mostly inhibitors; actives 5.9% (n = 310,000); AID 504832; note: potency is the fitted concentration of half-maximal effect; % is set by controls: 0 for no effect and ±100 for the full control effect
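Erythrocytes infected with P. falciparum carrying an integrated firefly luciferase reporter (2% hematocrit, 0.1% parasitemia final) were exposed to compounds in RPMI 1640 with 0.5% Albumax at 37 C, 5% CO2. Growth inhibition was scored as reduced luminescence.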
Starred values were filed as active, the others as inactive; i = inactive; u = inconclusive; x = no result given; [ ] = remark or other dose. Unless noted, calls come from the whole dose curve; as a rule, active = well fitted curve in the direction sought with a large enough effect; inconclusive = small, poorly fitted or top-dose-only effect, or another doubt; inactive = no such curve, though single readings can be large; an effect the other way counts as inactive or inconclusive.

SMILES | Shiga inhibitor | Pf growth 96h | AMA1 RON2 block | HCV inhibitor | Cycloheximide cs | Pf growth 48h
CC1(C)CC(=O)C(C=NCC(O)c2ccccc2)=C(O)C1 (stereo unspecified) | -8.1 | 7.38µM* | -3.4% | 8.0% | 5.3 | 5.4%
CCOC(=O)c1c(C)oc2c1c(C(c1cccnc1)N1CCN(C)CC1)c(O)c1ccccc12 (stereo unspecified) | 155.8* | 0.0% | x | 11.2µM* | 52.7* | 55.2%
CC(=O)Nc1ccccc1C(F)(F)F | -6.9 | 5.6% | -12.1% | 0.3% | -1.7 | u
NNC(=O)CP(=O)(c1ccccc1)c1ccccc1 | x | 15.2% | 34.4% | 1.6% | x | -23.4%
O=C(Nc1ccc(NC(=O)c2ccc(Cl)cc2Cl)cc1)c1cccs1 | 4.5 | u | 15.0% | -21.9% | 1.0 | 5.7%
CCCCN(CC)CCNC(=O)c1cc2c(=O)n(C)c3ccccc3c2s1 | 24.7 | u | 1.1% | u | -2.3 | u
O=C(Nc1ncc(Cc2ccccc2)s1)C1CCCO1 (stereo unspecified) | 63.5* | 397.4% | 0.1% | 5.4% | 33.8* | 263.6%
CSc1nc2ccc(NC(=O)c3ccccn3)cc2s1 | 104.8* | 69.9% | 0.6% | -2.7% | 37.8* | 69.1%
Cc1cc(C)c2c(N)c(C(=O)Nc3ccc(C)c(C)c3)sc2n1 | 123.7* | 31.8% | 10.1% | -29.8% | 32.9* | 48.4%
O=C(/C=C/c1ccccc1)NCc1cccnc1 | 0.5 | 231.2% | -0.9% | 16.6% | 2.6 | 13.6%
CCOC(=O)CC1COCCN1C(=O)CCc1nnc(-c2ccsc2)o1 (stereo unspecified) | 34.0 | -26.2% | 14.4% | 16.1% | 33.0* | 11.6%
COc1c2c(nc3occc13)C(CC=C(C)C)(OC)C(=O)C=C2 (stereo unspecified) | -7.1 | 6.8% | -3.0% | 7.5% | -1.5 | 36.3%
COc1cccc(-c2nc(NCc3ccccc3)c3ccccc3n2)c1O | 13.6 | u | -5.1% | u | 6.2 | 14.7µM*
O=C(NCc1ccccn1)c1cc(-c2ccc(-c3ccccc3)cc2)nc2ccccc12 | 128.3* | u | 70.8% | u | 19.9* | u
COc1cccc(NC(=O)NC(=O)c2c(C)cc(Cl)nc2Cl)c1 | -1.1 | 16.2% | 0.4% | 0.2% | -2.7 | u
Cc1cccc2cc(CN(Cc3cccnc3)C(=O)c3ccccc3F)c(Cl)nc12 | -8.7 | u | -0.6% | -7.9% | -0.6 | u
CCc1cc(=O)oc2c3c(cc(OCC(=O)NCCCC(=O)O)c12)OC(C)(C)CC3 | 1.1 | u | -2.9% | 11.0% | -2.3 | u
CCCc1cc(C(=O)Nc2cc(Cl)ccc2O)no1 | 92.4* | u | 3.5% | -7.8% | 31.1* | u
COC(=O)C1=C(C)NC(C)=C(C(=O)OC(C)(C)CN(C)CCC(c2ccccc2)c2ccccc2)C1c1cccc([N+](=O)[O-])c1 (stereo unspecified) | x | 3.01µM* | x | x | x | 1.51µM*
CCC(C)NC(=O)C1CCCN(S(=O)(=O)c2ccc3c(c2)CC(C)N3C(=O)C2CC2)C1 (stereo unspecified) | -1.4 | u | 0.4% | -4.1% | -1.0 | u
CCn1nc(C)c(CNC(=O)CCc2nnc(-c3ccc(C(C)=O)s3)o2)c1C | 19.4 | -7.6% | 22.6% | 6.4% | -2.7 | -23.9%
Cc1cc2c(cc1C)NC(c1c(C)n(C)n(-c3ccccc3)c1=O)C1=C(CC(C)(C)CC1=O)N2 (stereo unspecified) | 39.3* | 10.4µM* | -5.4% | -18.9% | 18.8* | u
CC[N+](CC)(CC)CC(=O)Nc1ccc(SC(F)F)cc1 | 24.8 | 15.1% | 0.8% | 6.9% | 8.8 | -7.8%
NC(=O)c1ccsc1NC(=O)COC(=O)c1ccccn1 | x | -11.5% | 4.7% | 9.3% | x | 3.1%
CN(C)S(=O)(=O)c1ccc(C(=O)NCCS(=O)(=O)N2CCN(c3ccc(F)cc3)CC2)cc1 | -9.2 | 7.3% | 6.6% | -21.4% | -3.2 | 10.5%
SMILES | Shiga inhibitor | Pf growth 96h | AMA1 RON2 block | HCV inhibitor | Cycloheximide cs | Pf growth 48h
CC(C)C(=O)Nc1ccc(NC(=O)c2ccc(COc3ccccc3)cc2)cc1 | x | u | 6.6% | 0.9% | -1.2 | 11.9%
CCOC(=O)C1=C(N)N(c2ccccc2)C2=C(C(=O)CCC2)C1c1cccnc1 (stereo unspecified) | -10.7 | 5.22µM* | 21.0% | 9.5% | -4.2 | -20.2%
CC(C)N(C(=O)COC(=O)CCC(=O)c1cccs1)c1ccccc1 | x | x | 3.7% | 6.9% | x | x
Cc1nc2ccc(NC(=O)c3cc(Cl)ccn3)cc2s1 | 81.6* | 178.7% | -17.6% | -16.5% | 61.7* | 50.4%
COC(=O)c1ccnc(SCC(=O)c2ccccc2)c1 | 79.3* | 46.5% | u | 11.4% | 42.5* | 43.0%
COc1ccc(N2CCN(C(=O)CSc3nc4nc(C)cc(C)n4n3)CC2)cc1 | x | 13.1µM* | 0.5%[11.6 µM] | 1.0% | x | u
CCc1ccc(NC(=O)N(Cc2ccco2)C(C)c2cccs2)cc1 (stereo unspecified) | 51.6* | 0.0% | 8.5% | 8.0% | 21.3* | u
CCc1nnc(NC(=O)c2cc(S(=O)(=O)N(C)c3ccc(OC)cc3)ccc2Cl)s1 | -15.6 | 21.7% | 0.1% | 18.1% | -4.3 | -17.6%
COC(=O)CN(C#N)c1nc(N(C)C)nc(N(C)C)n1 | -6.4 | 4.15µM* | 10.2% | -21.5% | -3.1 | -6.7%
Cc1cc(C)c(S(=O)(=O)N(CC(=O)O)CC(=O)O)c(C)c1 | -2.7 | x | -3.5% | 3.6% | -3.8 | 18.0%
CCCOc1ccc(C(F)(F)F)cc1NC(=O)c1cc(C)on1 | x | 32.5% | 8.9% | -9.7% | x | 45.0%
CCc1c(C)sc(NC(=S)Nc2nc(C)cc(C)n2)c1C(=O)OC | -5.7 | 53.3% | -19.7% | u | 12.0 | u
Cc1ccc(C(C)NC(=O)C23CC4CC(CC(C4)C2)C3)cc1 (stereo unspecified) | -4.6 | 0.586µM* | 10.8% | 9.3% | -2.5 | -32.6%[1.15 µM]
Cn1c(-c2ccccc2)c(CCO)c2ccccc21 | 2.9 | -12.7% | 33.5% | -24.6% | 2.8 | -25.2%
CCc1ccc(-c2ccc(C(=O)O)cc2)nc1 | 37.3 | u | 7.7% | 0.1% | 37.9* | 96.2%
O=C(NCc1ccc(Cl)cc1)c1ccc(-c2ccc(F)c(F)c2)c2ccoc12 | x | x | 14.6% | x | x | x
CC(=O)N[C@@H]1C(O[C@H]2O[C@H](C(=O)O)C(O)[C@H](O)[C@H]2O)[C@H](O)[C@@H](CO)O[C@H]1O[C@@H]1C(C(=O)O)O[C@@H](O[C@H]2[C@H](O)[C@@H](CO)OC(O)[C@@H]2NC(C)=O)[C@H](O)[C@H]1O (stereo partly specified) | x | 1.69µM* | x | x | x | 2.2%
COc1ccc(NC(=O)c2nc3ccccc3s2)cc1 | 24.7* | 274.0% | 14.3% | -5.0% | 90.8* | 0.0%
NC(=O)CSc1nc(-c2ccccc2)nc2c1CCCC2 | 21.8 | 7.38µM* | 0.2% | -16.2% | 3.7 | 8.9%
COc1ccccc1N1C(C)=CC(=C(C#N)c2nc3ccccc3s2)C=C1C | 41.7 | u | 29.0% | u | 21.8* | 9.28µM*
Cc1ccc(C)c(Cn2nc(-c3ccccc3)ccc2=O)c1 | -4.8 | 5.3% | 4.9% | 31.6µM* | -1.6 | -16.8%
CCC1=C(OC(=O)N(CC)CC)N2C(=O)OC(=NCC3CC3)[C@]2(Cc2ccccc2)[C@H]2C1=CC[C@H]1C(=O)N(c3ccccc3)C(=O)[C@H]12 | -2.8 | 2.94µM* | -14.5% | u | -3.9 | 2.62µM*
COCCNS(=O)(=O)c1cc2[nH]c3c(c2cc1C)C(=O)CC(C)(C)C3 | -8.0 | u | -0.3% | -15.7% | -4.4 | -2.3%
COc1ccc(-c2[nH]ncc2CNCCn2cccn2)c(F)c1 | 31.9 | 13.1µM* | 59.7% | 8.5% | -2.2 | 47.4%
